We go through five compounds from PubChem BioAssay (EPA / NIEHS).

Results filed as inconclusive are left out. Where a structure was tested more than once in an assay, its records may differ in their call. Active and inactive are the calls of the source. How the source made its calls, unless noted: active means hit-call score of the fitted dose curve at least 0.9, where 1 is the maximum; inactive means score below 0.9.

For orientation: AC50 means the midpoint of the concentration-response curve, whichever way the signal moves.

The target of experiment [1] is Myc proto-oncogene protein (Homo sapiens) (UniProt P01106). The experiment is described as follows: ATG_Myc_CIS: Attagene CIS-FACTORIAL HepG2 Assay for human Myelocytomatosis (Myc) Proto-Oncogene Transcription Factor (AID 2282990). The following applies: HepG2, Attagene cis-reporter transcription factor activity; actives raise or lower the signal. The method in brief:
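HepG2, transient MRTU transfection (cis promoters, endogenous TFs); 24 h dosing; TriZol RNA → oligo(dT) RT → PCR → 6-FAM primer extension → HpaI cut → CE. Bidirectional fit vs DMSO.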

The nature of experiment [2]: ATG_NF_kB_CIS: Attagene CIS-FACTORIAL HepG2 Assay for human Nuclear Factor Kappa B (NF-kB) (AID 2282991). Conditions: HepG2 Attagene cis-factorial NF-kB reporter mRNA; actives raise or lower the signal. The method, boiled down:
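HepG2 cells transfected with cis-promoter-driven reporter units, so endogenous transcription factor activity is measured. Reporter mRNA quantified 24 h after dosing by RT-PCR and capillary electrophoresis, with bidirectional fitting against DMSO.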

A short description of experiment [3]: ATG_NRF2_ARE_CIS: Attagene CIS-FACTORIAL HepG2 Assay for human Nuclear Factor Erythroid 2 Related Factor 2 (NFR2) response to Antioxidant Response Elements (ARE) (AID 2282992). Conditions: HepG2 Attagene ARE/NRF2 reporter, transcription factor activity; actives raise or lower the signal. The method in brief: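 Endogenous transcription factor activity read out as reporter transcript levels (RT-PCR plus capillary electrophoresis, fluorescence) in transiently transfected HepG2 cells. Measured at 24 h after dosing; gain or loss of signal fitted versus DMSO.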

Experiment [4] is described as follows: ATG_Oct_MLP_CIS: Attagene CIS-FACTORIAL HepG2 Assay for human Octamer-Binding Transcription Factor (Oct) (AID 2282993). Conditions: HepG2 Attagene cis-factorial Oct reporter, mRNA; actives raise or lower the signal. The method in brief:
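Readout is reporter transcript level from RT-PCR with fluorescent primer extension and capillary electrophoresis, fitted in both directions against DMSO. Transfected HepG2 reporter units report endogenous factor activity after 24 h dosing.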

Experiment [5] has as its target Cellular tumor antigen p53 (Homo sapiens) (UniProt P04637). Put plainly: ATG_p53_CIS: Attagene CIS-FACTORIAL HepG2 Assay for human p53 Transcription Factor (AID 2282994). The following applies: HepG2 p53 cis-element reporter, Attagene mRNA; actives raise or lower the signal. The method, boiled down: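 Endogenous p53 activity read in transiently transfected HepG2 from a cis-element-driven reporter transcript after 24 h exposure. RNA reverse-transcribed, PCR-amplified, fluorescently labelled and sized by capillary electrophoresis; gain or loss fitted against DMSO baseline.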

Experiment [6] is described as follows: BSK_3C_TissueFactor: BioMAP Diversity Plus: 3C Assay for Tissue Factor Biomarker Activity (AID 2282997). Conditions: BioMAP 3C HUVEC, tissue factor biomarker readout; actives raise or lower the signal. The method in brief: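 Readout: Tissue Factor ELISA. Cells: human primary umbilical vein endothelium. Time: 24 h after dosing. Analysis: bidirectional fit, DMSO baseline.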

Experiment [7] in a line: BSK_3C_uPAR: BioMAP Diversity Plus: 3C Assay for Urokinase-type plasminogen activator receptor (uPAR) Biomarker Activity (AID 2282998). The following applies: BioMAP 3C HUVEC, uPAR biomarker ELISA; actives raise or lower the signal. The method in brief: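 Cell-surface uPAR on HUVEC (3C system) read by ELISA at 24 h post-treatment, with DMSO as baseline and fitting in both directions. Parallel cultures stained with SRB to flag overt cytotoxicity.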

Experiment [8] can be described thus: BSK_3C_VCAM1: BioMAP Diversity Plus: 3C Assay for Vascular cell adhesion molecule 1 (VCAM1) Biomarker Activity (AID 2282999). The following applies: BioMAP 3C HUVEC, VCAM1 ELISA, cytokine-stimulated; actives raise or lower the signal. The method, boiled down:
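Activity fitted in both directions relative to DMSO, with ELISA measurement of the surface marker on primary HUVEC (3C) at 24 h post-treatment; parallel SRB staining (0.1% SRB, TCA-fixed, 560 nm) flagged overt cytotoxicity.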
Background: In an ELISA, binding on a coated surface is turned into a signal by an enzyme label.

Experiment [9] can be described thus: BSK_4H_Eotaxin3: BioMAP Diversity Plus: 4H Assay for Eotaxin 3 Biomarker Activity (AID 2283000).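 On outcome: CCL26 protein level quantified by ELISA in parallel with SRB cytotoxicity check.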 The following applies: primary human endothelial cells (HUVEC); actives raise or lower the signal. The method, boiled down:
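HUVEC, 24 h post-dose, ELISA for Eotaxin-3/CCL26. Gain or loss of signal fitted bidirectionally vs DMSO baseline.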

Read-out in experiment [10]: Intercellular Adhesion Molecule 1 (ICAM1), ICAM1 (gene 3383)
The experiment is described as follows: BSK_3C_ICAM1: BioMAP Diversity Plus: 3C Assay for Intercellular Adhesion Molecule 1 (ICAM1) Biomarker Activity (AID 2283003). The following applies: primary human endothelial cells (HUVEC); actives raise or lower the signal. The method in brief:
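ELISA read-out of ICAM-1; HUVEC (primary human), 3C system, 24 h post-dosing; bidirectional fit vs DMSO baseline.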

A short description of experiment [11]: BSK_3C_Proliferation: Cell Proliferation Assessment in the BioMAP Diversity Plus: 3C Assay (AID 2283006).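 On AC50: potency may reflect either rise or fall in cell number versus DMSO.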 Conditions: primary human endothelial cells (HUVEC). The method in brief: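 HUVEC, sub-confluent; 48 h chemical exposure; 10% TCA fix, 0.1% SRB stain, A560 total protein. Gain or loss of signal fitted both directions vs DMSO control.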
Experiment [12] deals with Peroxisome proliferator-activated receptor gamma (Homo sapiens) (UniProt P37231). The experiment is described as follows: ATG_PPARg_TRANS: Attagene TRANS-FACTORIAL HepG2 Assay for human Peroxisome Proliferator-activated Receptor-gamma (PPARg) (AID 2283007; active means hit-call score of the fitted dose curve at least 0.9, where 1 is the maximum). The method, boiled down: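 HepG2 cells are transiently transfected with GAL4-UAS reporter units driven by chimeric NR-Gal4 fusions and dosed for 24 h. Reporter mRNA is quantified by RT-PCR, 6-FAM labelling, HpaI digestion and capillary electrophoresis. Induction is scored against DMSO.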
Chain of Peroxisome proliferator-activated receptor gamma (Homo sapiens) (P37231 whole entry, looked up, the tested form may be a part): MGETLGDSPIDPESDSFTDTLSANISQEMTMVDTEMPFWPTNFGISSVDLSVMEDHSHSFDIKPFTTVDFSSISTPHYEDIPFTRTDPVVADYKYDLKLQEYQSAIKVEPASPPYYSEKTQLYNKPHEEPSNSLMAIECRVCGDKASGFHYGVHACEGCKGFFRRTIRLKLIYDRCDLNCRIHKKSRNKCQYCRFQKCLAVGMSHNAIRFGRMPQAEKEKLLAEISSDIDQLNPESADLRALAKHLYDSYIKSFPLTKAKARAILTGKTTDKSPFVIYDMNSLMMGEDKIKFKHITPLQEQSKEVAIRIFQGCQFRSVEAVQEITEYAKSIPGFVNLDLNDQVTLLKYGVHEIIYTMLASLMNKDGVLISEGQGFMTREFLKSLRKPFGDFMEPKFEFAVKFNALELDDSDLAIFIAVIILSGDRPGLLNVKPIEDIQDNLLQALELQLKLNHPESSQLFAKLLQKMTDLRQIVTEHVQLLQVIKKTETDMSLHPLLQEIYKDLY

Experiment [13] deals with Nuclear receptor subfamily 1 group I member 2 (Homo sapiens) (UniProt O75469). Put plainly: ATG_PXR_TRANS: Attagene TRANS-FACTORIAL HepG2 Assay for human Pregnane X Receptor (PXR) (AID 2283008; active means hit-call score of the fitted dose curve at least 0.9, where 1 is the maximum). The method, boiled down:
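Transactivation by exogenous PXR–GAL4 fusion measured as reporter transcript induction after 24 h compound treatment of transfected human HepG2 cells. Read-out via RT-PCR and capillary electrophoresis of labelled fragments, fitted upward relative to DMSO.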

The target of experiment [14] is human RAR-related Orphan Receptor gamma (RORg), RORC (gene 6097) (UniProt P51449). The experiment is described as follows: ATG_RORg_TRANS: Attagene TRANS-FACTORIAL HepG2 Assay for human RAR-related Orphan Receptor gamma (RORg) (AID 2283011; active means hit-call score of the fitted dose curve at least 0.9, where 1 is the maximum;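 on AC50: potency for induction of reporter transcripts above DMSO so activators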). The method, boiled down:
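Readout: reporter transcript induction (RT-PCR, fluorescent primer extension, capillary electrophoresis) after 24 h compound exposure of transiently transfected HepG2 cells carrying a RORg-Gal4 chimera and GAL4-UAS reporters; DMSO served as baseline, with increasing signal fitted.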

The target in experiment [15] is human Peroxisome Proliferator-activated Receptor alpha (PPARa), PPARA (gene 5465) (UniProt Q07869). The experiment is described as follows: ATG_PPARa_TRANS: Attagene TRANS-FACTORIAL HepG2 Assay for human Peroxisome Proliferator-activated Receptor alpha (PPARa) (AID 2283001; active means hit-call score of the fitted dose curve at least 0.9, where 1 is the maximum;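 on AC50: potency for gain of reporter signal over DMSO so agonist or activator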). The method, boiled down:
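Transfected HepG2 cells treated with test chemical for 24 h. RNA isolated, reverse-transcribed with oligo(dT), PCR-amplified, FAM-labelled and HpaI-digested. Fragments sized by capillary electrophoresis; gain-of-signal fit relative to DMSO.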

In experiment [16] the target is human Retinoic Acid Receptor beta (RARb), RARB (gene 5915) (UniProt P10826). Put plainly: ATG_RARb_TRANS: Attagene TRANS-FACTORIAL HepG2 Assay for human Retinoic Acid Receptor beta (AID 2283004; active means hit-call score of the fitted dose curve at least 0.9, where 1 is the maximum). The method in brief: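 HepG2 cells transiently transfected with multiplexed GAL4-UAS reporter units expressing chimeric NR–Gal4 fusions; 24 h compound exposure. Reporter mRNA quantified by RT-PCR, 6-FAM labelling, HpaI digestion and capillary electrophoresis; gain-of-signal fitted against DMSO baseline.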
Chain of human Retinoic Acid Receptor beta (RARb), RARB (gene 5915) (P10826 whole entry, looked up, the tested form may be a part): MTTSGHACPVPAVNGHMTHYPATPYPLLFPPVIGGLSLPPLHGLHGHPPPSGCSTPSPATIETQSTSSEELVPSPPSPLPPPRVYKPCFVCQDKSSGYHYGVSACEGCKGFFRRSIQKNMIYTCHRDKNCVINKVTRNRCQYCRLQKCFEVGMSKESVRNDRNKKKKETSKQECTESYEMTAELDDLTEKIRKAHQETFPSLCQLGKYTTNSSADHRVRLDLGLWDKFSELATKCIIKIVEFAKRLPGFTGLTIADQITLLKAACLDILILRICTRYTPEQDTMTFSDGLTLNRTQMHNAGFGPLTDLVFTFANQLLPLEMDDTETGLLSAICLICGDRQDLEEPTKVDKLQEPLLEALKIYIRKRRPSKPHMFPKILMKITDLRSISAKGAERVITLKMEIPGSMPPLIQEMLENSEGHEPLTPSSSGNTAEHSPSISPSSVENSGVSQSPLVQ

In experiment [17] the target is human Peroxisome Proliferator-activated Receptor delta (PPARd), PPARD (gene 5467) (UniProt Q03181). The experiment is described as follows: ATG_PPARd_TRANS: Attagene TRANS-FACTORIAL HepG2 Assay for human Peroxisome Proliferator-activated Receptor delta (PPARd) (AID 2283002; active means hit-call score of the fitted dose curve at least 0.9, where 1 is the maximum). The method in brief:
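Transient HepG2 transfection (multiple GAL4-UAS RTUs, chimeric receptor-Gal4); 24 h dosing; total RNA → oligo(dT) RT → PCR → 6-FAM primer extension → HpaI cut → CE. Positive direction vs DMSO.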

In experiment [18] the target is Retinoic acid receptor alpha (Homo sapiens) (UniProt P10276). Put plainly: ATG_RARa_TRANS: Attagene TRANS-FACTORIAL HepG2 Assay for human Retinoic Acid Receptor alpha (RARa) (AID 2283005; active means hit-call score of the fitted dose curve at least 0.9, where 1 is the maximum;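 on AC50: potency for increased reporter signal meaning RARa activation over DMSO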). The method in brief: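 Reporter transcripts, measured by RT-PCR with fluorescent labeling and capillary electrophoresis after 24 h dosing, reflect activity of an exogenous human RARa–GAL4 fusion in transiently transfected HepG2. Fitted for increase relative to DMSO.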
Chain of Retinoic acid receptor alpha (Homo sapiens) (P10276 whole entry, looked up, the tested form may be a part): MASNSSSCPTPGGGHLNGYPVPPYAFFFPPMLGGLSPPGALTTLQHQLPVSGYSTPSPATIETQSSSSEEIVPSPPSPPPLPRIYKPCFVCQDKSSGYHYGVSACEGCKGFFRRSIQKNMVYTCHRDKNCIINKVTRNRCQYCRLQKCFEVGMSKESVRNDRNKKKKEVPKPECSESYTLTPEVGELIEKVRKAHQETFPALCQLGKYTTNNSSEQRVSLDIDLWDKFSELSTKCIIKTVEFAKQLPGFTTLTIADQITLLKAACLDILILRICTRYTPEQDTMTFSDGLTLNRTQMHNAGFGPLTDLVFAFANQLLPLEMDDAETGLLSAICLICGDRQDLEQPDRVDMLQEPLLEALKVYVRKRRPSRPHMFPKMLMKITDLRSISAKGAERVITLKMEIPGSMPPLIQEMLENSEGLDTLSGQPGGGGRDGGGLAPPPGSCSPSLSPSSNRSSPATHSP

The target in experiment [19] is human Retinoic Acid Receptor gamma (RARg), RARG (gene 5916) (UniProt P13631). Put plainly: ATG_RARg_TRANS: Attagene TRANS-FACTORIAL HepG2 Assay for human Retinoic Acid Receptor gamma (RARg) (AID 2283009; active means hit-call score of the fitted dose curve at least 0.9, where 1 is the maximum;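 further: AC50 is for reporter induction above DMSO meaning RARg activation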). The method, boiled down: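 Readout: reporter transcript levels via RT-PCR, 6-FAM primer-extension labelling, HpaI digestion and capillary electrophoresis. Cells: HepG2 carrying transfected RARg-GAL4 chimera plus UAS reporter set. Dosing 24 h; DMSO negative control.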

The target in experiment [20] is human RAR-related Orphan Receptor beta (RORb), RORB (gene 6096) (UniProt Q92753). The experiment is described as follows: ATG_RORb_TRANS: Attagene TRANS-FACTORIAL HepG2 Assay for human RAR-related Orphan Receptor beta (RORb) (AID 2283010; active means hit-call score of the fitted dose curve at least 0.9, where 1 is the maximum). The method, boiled down:
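HepG2, transient MRTU transfection (GAL4-UAS reporters, exogenous NR-Gal4 chimeras); 24 h compound exposure; total RNA → RT-PCR → 6-FAM primer extension → HpaI digest → CE fluorescence. Positive direction vs DMSO baseline.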

Chain of Cellular tumor antigen p53 (Homo sapiens) (P04637 whole entry, looked up): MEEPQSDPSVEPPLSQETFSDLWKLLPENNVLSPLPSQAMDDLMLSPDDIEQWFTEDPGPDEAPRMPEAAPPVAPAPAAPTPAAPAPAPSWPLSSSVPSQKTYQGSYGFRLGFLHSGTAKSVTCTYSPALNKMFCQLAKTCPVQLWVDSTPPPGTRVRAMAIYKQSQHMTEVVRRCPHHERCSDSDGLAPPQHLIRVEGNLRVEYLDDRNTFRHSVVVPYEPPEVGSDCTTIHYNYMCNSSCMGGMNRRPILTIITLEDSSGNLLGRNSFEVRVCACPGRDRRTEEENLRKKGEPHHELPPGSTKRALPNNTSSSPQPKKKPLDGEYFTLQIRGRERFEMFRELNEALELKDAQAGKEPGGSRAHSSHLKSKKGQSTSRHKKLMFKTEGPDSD
Chain of human Peroxisome Proliferator-activated Receptor alpha (PPARa), PPARA (gene 5465) (Q07869 whole entry, looked up, the tested form may be a part): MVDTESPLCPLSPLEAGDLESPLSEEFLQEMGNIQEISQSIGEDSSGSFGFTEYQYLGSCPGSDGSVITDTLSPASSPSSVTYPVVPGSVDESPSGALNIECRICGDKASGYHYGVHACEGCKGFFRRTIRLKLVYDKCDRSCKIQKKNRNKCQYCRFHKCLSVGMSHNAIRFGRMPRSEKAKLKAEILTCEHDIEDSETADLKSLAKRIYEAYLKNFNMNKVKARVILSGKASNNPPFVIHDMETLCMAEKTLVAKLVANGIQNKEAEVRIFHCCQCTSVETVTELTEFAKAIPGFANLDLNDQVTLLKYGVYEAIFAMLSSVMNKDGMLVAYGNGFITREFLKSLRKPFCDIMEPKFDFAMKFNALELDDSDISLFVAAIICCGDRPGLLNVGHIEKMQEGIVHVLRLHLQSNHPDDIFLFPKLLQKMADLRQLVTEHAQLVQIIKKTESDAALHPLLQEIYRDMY
Chain of Myc proto-oncogene protein (Homo sapiens) (P01106 whole entry, looked up): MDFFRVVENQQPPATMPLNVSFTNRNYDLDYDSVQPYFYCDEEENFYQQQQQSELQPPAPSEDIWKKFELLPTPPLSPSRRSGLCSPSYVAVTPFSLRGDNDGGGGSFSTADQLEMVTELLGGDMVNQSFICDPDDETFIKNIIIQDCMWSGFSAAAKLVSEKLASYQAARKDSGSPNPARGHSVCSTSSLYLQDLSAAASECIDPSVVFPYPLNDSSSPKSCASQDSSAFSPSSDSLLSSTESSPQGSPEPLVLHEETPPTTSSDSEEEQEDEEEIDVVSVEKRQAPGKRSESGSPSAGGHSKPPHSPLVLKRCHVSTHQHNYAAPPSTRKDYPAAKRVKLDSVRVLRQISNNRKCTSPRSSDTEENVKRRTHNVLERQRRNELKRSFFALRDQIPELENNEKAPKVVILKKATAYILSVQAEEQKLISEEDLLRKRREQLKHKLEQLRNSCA
Chain of Nuclear receptor subfamily 1 group I member 2 (Homo sapiens) (O75469 whole entry, looked up, the tested form may be a part): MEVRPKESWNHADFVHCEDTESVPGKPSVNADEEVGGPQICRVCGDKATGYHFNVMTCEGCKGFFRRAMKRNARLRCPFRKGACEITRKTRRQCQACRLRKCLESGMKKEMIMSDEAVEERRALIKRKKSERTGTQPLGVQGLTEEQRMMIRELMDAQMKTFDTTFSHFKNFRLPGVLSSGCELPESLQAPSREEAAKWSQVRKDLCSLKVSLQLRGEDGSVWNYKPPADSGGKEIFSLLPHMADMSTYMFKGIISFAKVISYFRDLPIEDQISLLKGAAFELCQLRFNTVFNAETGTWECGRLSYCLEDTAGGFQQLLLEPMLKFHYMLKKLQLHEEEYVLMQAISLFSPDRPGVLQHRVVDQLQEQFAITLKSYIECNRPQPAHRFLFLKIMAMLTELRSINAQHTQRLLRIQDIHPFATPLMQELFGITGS
Chain of human RAR-related Orphan Receptor gamma (RORg), RORC (gene 6097) (P51449 whole entry, looked up, the tested form may be a part): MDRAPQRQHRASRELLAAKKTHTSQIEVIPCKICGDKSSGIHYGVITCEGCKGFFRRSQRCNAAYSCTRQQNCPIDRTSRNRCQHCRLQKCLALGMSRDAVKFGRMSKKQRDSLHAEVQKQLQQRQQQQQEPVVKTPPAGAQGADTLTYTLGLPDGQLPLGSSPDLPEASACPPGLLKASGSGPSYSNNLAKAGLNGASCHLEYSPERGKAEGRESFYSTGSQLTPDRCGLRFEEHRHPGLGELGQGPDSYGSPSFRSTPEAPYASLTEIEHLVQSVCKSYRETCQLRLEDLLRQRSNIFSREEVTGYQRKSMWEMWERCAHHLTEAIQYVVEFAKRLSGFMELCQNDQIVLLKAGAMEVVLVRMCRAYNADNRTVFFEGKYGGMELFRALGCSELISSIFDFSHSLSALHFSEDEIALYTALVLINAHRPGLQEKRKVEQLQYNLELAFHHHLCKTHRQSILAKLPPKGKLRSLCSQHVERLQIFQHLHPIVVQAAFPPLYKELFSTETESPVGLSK
Chain of human Peroxisome Proliferator-activated Receptor delta (PPARd), PPARD (gene 5467) (Q03181 whole entry, looked up, the tested form may be a part): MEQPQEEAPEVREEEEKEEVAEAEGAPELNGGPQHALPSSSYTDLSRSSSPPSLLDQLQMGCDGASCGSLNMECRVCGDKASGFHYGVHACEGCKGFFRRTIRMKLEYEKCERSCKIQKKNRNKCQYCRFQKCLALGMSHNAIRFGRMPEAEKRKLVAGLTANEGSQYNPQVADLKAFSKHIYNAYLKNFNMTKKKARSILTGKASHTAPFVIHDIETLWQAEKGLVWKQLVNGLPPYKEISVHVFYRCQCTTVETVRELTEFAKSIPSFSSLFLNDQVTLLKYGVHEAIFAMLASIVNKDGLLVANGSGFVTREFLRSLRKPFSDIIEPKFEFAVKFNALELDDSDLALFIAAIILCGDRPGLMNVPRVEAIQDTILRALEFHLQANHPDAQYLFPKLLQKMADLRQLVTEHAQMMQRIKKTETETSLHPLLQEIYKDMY
Chain of human RAR-related Orphan Receptor beta (RORb), RORB (gene 6096) (Q92753 whole entry, looked up, the tested form may be a part): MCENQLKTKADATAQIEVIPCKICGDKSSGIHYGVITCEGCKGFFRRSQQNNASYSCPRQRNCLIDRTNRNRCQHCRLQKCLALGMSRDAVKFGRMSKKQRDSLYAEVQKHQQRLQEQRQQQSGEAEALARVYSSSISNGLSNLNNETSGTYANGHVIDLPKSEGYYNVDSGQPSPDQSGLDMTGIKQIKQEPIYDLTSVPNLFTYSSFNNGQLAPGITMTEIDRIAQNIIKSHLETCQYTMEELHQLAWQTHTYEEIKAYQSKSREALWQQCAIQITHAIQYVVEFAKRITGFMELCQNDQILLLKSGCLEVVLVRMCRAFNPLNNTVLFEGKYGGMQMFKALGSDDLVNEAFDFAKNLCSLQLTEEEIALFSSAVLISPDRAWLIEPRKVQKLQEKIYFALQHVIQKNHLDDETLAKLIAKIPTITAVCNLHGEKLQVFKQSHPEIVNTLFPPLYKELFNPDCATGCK

As for `CC(=O)C1(C)CC2=C(CCCC2(C)C)CC1C` (centres undefined), the result in experiment [1] and in experiment [14] was inactive. Also, the concentration at half-maximal activity (AC50) in experiment [2] is 121 µM (active); in experiment [3] it was 93.6 µM (active); in experiment [4] it was 61.1 µM (active); in [5], 144 µM (active); in [6], 7.62 µM (active); in experiment [7], 8.27 µM (active). Further, the AC50 in [8] was 11 µM (active); in experiment [9], 9.74 µM (active); in experiment [10] it was 12.8 µM (active); in experiment [11], 6.69 µM (active); in [12], 100 µM (active); in experiment [13], 9.83 µM (active).

`C=C(C)C(=O)OCC(CC)(COC(=O)C(=C)C)COC(=O)C(=C)C`: the compound was classed as inactive in [1], in experiment [2], in experiment [4], in experiment [5], in experiment [6] and in [7]. Also, the outcome in [8], in [9] and in experiment [13] was inactive. In addition, the AC50 in experiment [3] is 51.4 µM (active); in [11], 13.9 µM (active); in experiment [12], 98.5 µM (active).

As to `CC(CN=Cc1ccccc1O)N=Cc1ccccc1O` (centres undefined), the compound was called inactive in [1], in [4], in experiment [5], in experiment [6], in experiment [7] and in [8]. Also, the outcome in experiment [9], in [15], in experiment [16] and in experiment [11] was inactive. Moreover, the half-maximal activity concentration (AC50) in experiment [2] is 63.6 µM (active); in experiment [3], 69.5 µM (active); in experiment [11], 3.97 µM (active); in [12], 72.2 µM (active).

As to `CCc1cc(Cc2cc(CC)cc(C(C)(C)C)c2O)c(O)c(C(C)(C)C)c1`, the compound was called inactive in [1], in [5], in experiment [17] and in experiment [16]. Further, the half-maximal activity concentration (AC50) in experiment [2] was 17.4 µM (active); in [3] it was 7.08 µM (active); in [4] it was 16.3 µM (active); in experiment [15], 51.9 µM (active); in experiment [18], 8.99 µM (active); in experiment [12], 7.31 µM (active). The half-maximal activity concentration (AC50) in [13] is 0.028 µM (active); in experiment [19], 9.1 µM (active).

As for `C=Cc1ccncc1`, the compound was called inactive in [1], in [5], in experiment [15], in experiment [18], in [13] and in experiment [20]. Further, the AC50 in experiment [2] was 61.5 µM (active); in experiment [3], 25.1 µM (active); in [4], 26.8 µM (active); in [17] it was 25.6 µM (active); in experiment [12] it was 77.4 µM (active); in experiment [14], 60.2 µM (active).
